{"source": "PubChem BioAssay (NCI)", "note": "The panel holds about 83,000 compounds, 20% with a hit somewhere; the sample as a whole holds those more often.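 Single-concentration screen, 48 h exposure, 96-well plates. Endpoint: percent growth. Below 10 = active.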 Values without a mark were called inactive. Activity calls are given as the source filed them.", "data": [{"test_system": "HOP-92 NSCLC", "test": "NCI-60 one-dose screen, 48 h (100 = growth as untreated, 0 = no growth, -100 = all killed)", "settings": "10 µM unless noted", "method": "Growth inhibition of the HOP-92 human Non-Small Cell Lung tumor cell line is measured as a screen for anti-cancer activity. Cells are grown in 96 well plates and exposed to the test compound for 48 hours. Compounds are tested at a single concentration, which is 10^-5 M for most compounds. The reported endpoint is percent growth (GI% or GIPRCNT), where numbers from 0 - 100% represent growth inhibition, and numbers from -100% - 0 represent cell death. For example, a value of 40 represents 60% growth inhibition. A value of 0 means no net growth occurred over the course of the experiment. A value of -40 indicates 40% of cells at the beginning of the experiment died by the end of the experiment. A value of -100 means all cells are dead at the end of the experiment.\nNCI-60 Human Tumor Cell Lines Screen was performed using the standard one-dose NCI protocol, which is described in more detail at https://dtp.cancer.gov/discovery_development/nci-60/default.htm.\nCompounds with GIPRCNT values below 10 were considered active. Activity score was based on GIPRCNT using the following formula: […]\nScore is 0 for GIPRCNT values of 100 or above, 50 for GIPRCNT values of 0, and 100 for GIPRCNT values of -100.", "values": [{"compound": "CN1CCN(Cc2ccc(NC(=O)c3cncc(C#Cc4cnc5ccc(NC6CCOCC6)nn45)c3)cc2C(F)(F)F)CC1", "growth": "-29.2% (active)"}, {"compound": "Cc1ccc(S(=O)(=O)N/N=C/c2cn(-c3ccc(F)cc3)nc2-c2ccc(S(C)(=O)=O)cc2)cc1", "growth": "89.7%"}, {"compound": "Cn1cc(-c2nn3cc(-c4ccncc4)nc3s2)c2cc(Cl)ccc21", "growth": "0.128% (active)"}, {"compound": "O=C(Nc1ccc(F)cc1)c1cc(-c2ccc(F)cc2F)ccc1O", "growth": "-26.6% (active)"}, {"compound": "CCOc1ccc2nc(NC(=O)Nc3ccccc3C)sc2c1", "growth": "126%"}, {"compound": "CC1=C2C(=C[C@@](C)(COS(N)(=O)=O)[C@@H]2O)C(=O)[C@](C)(O)C12CC2", "growth": "43.8%"}, {"compound": "COc1ccc(-c2nc3cc(Cl)c(Cl)cc3n2CC(=O)N=Nc2c(O)[nH]c3ccc(Cl)cc23)cc1", "growth": "-28% (active)"}, {"compound": "O=C(Nc1cccc(Cl)c1)Nc1nc2ccc([N+](=O)[O-])cc2s1", "growth": "-11.9% (active)"}, {"compound": "COc1ccc2c(C3=C(c4c[nH]c5ccccc45)C(=O)N(O)C3=O)coc2c1", "growth": "96%"}, {"compound": "O=C1/C(=C/c2ccccc2[N+](=O)[O-])Oc2ccc(O)cc21", "growth": "80%"}, {"compound": "NS(=O)(=O)c1ccc(Nc2nc(N/N=C/c3ccc(C(F)(F)F)cc3)nc(Nc3ccccc3)n2)cc1", "growth": "57.4%"}, {"compound": "O=C(/C=C/c1cccc(O)c1)c1ccc(O)cc1", "growth": "104%"}, {"compound": "Cc1nn(-c2ccc(Cl)cc2)c(C)c1N=Nc1ccc2oc(=O)ccc2c1", "growth": "76.8%"}, {"compound": "CCc1ccc(NC(=O)N[C@@H](Cc2cccc(C)c2)C(=O)N[C@@H]2C(=O)N3CCC[C@H]3C(=O)N3CCCC[C@H]3C(=O)N[C@@H](CO)C(=O)N3C[C@H](C)C[C@H]3C(=O)O[C@H]2C)c(F)c1", "growth": "-0.374% (active)"}, {"compound": "CC[C@@](C)(NC(=O)C(C)(C)NC(=O)[C@@H](NC(=O)[C@@H]1CCCN1C(=O)C(C)(C)NC(=O)[C@H](CC(C)C)NC(=O)CNC(=O)C(C)(C)NC(=O)[C@@H](NC(=O)C(C)(C)NC(=O)[C@H](CCC(N)=O)NC(=O)[C@H](C)NC(=O)C(C)(C)NC(=O)[C@H](C)NC(=O)C(C)(C)NC(=O)[C@@H]1CCCN1C(=O)C(C)(C)NC(C)=O)C(C)C)C(C)C)C(=O)N[C@@H](CCC(N)=O)C(=O)N[C@@H](CCC(N)=O)C(=O)N[C@H](CO)Cc1ccccc1", "growth": "-13.3% [4.25 µM] (active)"}, {"compound": "CCOC(=O)C1=C(C)Nc2nc3ccccc3n2C1c1cccc(Br)c1", "note": "(stereo not given)", "growth": "99.3%"}, {"compound": "CCCCCCNC(=O)Oc1ccc(/C(=C(\\C)c2ccc(OC)cc2)c2ccc(OCCN(C)C)cc2)cc1", "growth": "50.4%"}, {"compound": "O=C(Cn1cc(CN2C(=O)c3ccc([N+](=O)[O-])cc3C2=O)nn1)Nc1ccc(F)cc1Cl", "growth": "79.7%"}, {"compound": "O=C(O)c1ccc(-n2cc(CNc3ccc(F)cc3)c(-c3ccc(C(F)(F)F)cc3)n2)cc1", "growth": "78.3%"}, {"compound": "C=CCn1c(SCC(=O)Nc2cccc(C(=O)/C=C/c3cccc([N+](=O)[O-])c3)c2)nc2ccccc2c1=O", "growth": "82.1%"}, {"compound": "Cc1cc(NS(=O)(=O)c2ccc(-c3cnc(C4CC4)o3)cc2)ccc1I", "growth": "62.4%"}, {"compound": "CC(C)(C)OC(=O)N1CCN(S(=O)(=O)/N=C2\\NC(=O)NC2=C(Cl)Cl)CC1", "growth": "108%"}, {"compound": "CC[C@]12C=CCN3CC[C@]4(C(=C(C(=O)OC)C1)Nc1cc5c(cc14)[C@@H]1[C@H](O5)[C@@H](O)[C@@]4(CC)CC(C(=O)OC)=C5Nc6cc(OC)ccc6[C@@]56CCN1[C@@H]46)[C@@H]32", "growth": "37.1%"}, {"compound": "C#C[C@]1(O)CC[C@H]2[C@@H]3CC=C4c5sc(Nc6cc(OC)ccc6OC)nc5CC[C@]4(C)[C@H]3CC[C@@]21C", "growth": "51.4%"}, {"compound": "COc1ccc(/C(C)=C(\\c2ccc(Cl)cc2)c2ccc(OCCN)cc2)cc1", "growth": "61.6%"}, {"compound": "CCN(CC)Cc1c(-c2cccc(OC(F)(F)F)c2)[nH]c2ccc(N3CCCC3)cc2c1=O", "growth": "86.2%"}, {"compound": "O=C(CCCCCCN1CC(=O)N2[C@@H](c3cc(F)cc(F)c3)c3[nH]c4ccccc4c3C[C@H]2C1=O)NO", "growth": "49.2%"}, {"compound": "NS(=O)(=O)c1ccc(Nc2nc(N/N=C/c3ccc([N+](=O)[O-])cc3)nc(Nc3ccccc3)n2)cc1", "growth": "49.1%"}, {"compound": "O=C(Cn1cc(CN2C(=O)c3ccc([N+](=O)[O-])cc3C2=O)nn1)Nc1ccccc1Br", "growth": "114%"}, {"compound": "Oc1ccc(CSc2nnc(-c3ccccc3)o2)c2cccnc12", "growth": "-3.86% (active)"}, {"compound": "O=C(COc1ccc(/C=C2\\SC(=O)NC2=O)cc1)Nc1ccc(C(=O)/C=C/c2cc3ccccc3nc2Cl)cc1", "growth": "88.2%"}, {"compound": "Cc1csc(Nc2cccc(Nc3nc(C)cs3)c2)n1", "growth": "52.2%"}, {"compound": "CC(C)C[C@H]1C(=O)O[C@H](C(C)C)C(=O)N(C)[C@@H](C(C)C)C(=O)O[C@H](C(C)C)C(=O)N(C)[C@@H](C(C)C)C(=O)O[C@H](C(C)C)C(=O)N1C", "growth": "-23.2% (active)"}, {"compound": "CCNCCCn1c2c(c3cc(OC)c(OC)cc3c1=O)C(=O)c1cc(OC)cnc1-2", "growth": "31.1%"}, {"compound": "CC(=O)NC(C)(C)C(=O)N[C@@H](C)C(=O)NC(C)(C)C(=O)N[C@@H](C)C(=O)NC(C)(C)C(=O)N[C@@H](C)C(=O)N[C@@H](CCC(N)=O)C(=O)NC(C)(C)C(=O)N[C@H](C(=O)NC(C)(C)C(=O)NCC(=O)N[C@@H](CC(C)C)C(=O)NC(C)(C)C(=O)N1CCC[C@H]1C(=O)N[C@H](C(=O)NC(C)(C)C(=O)NC(C)(C)C(=O)N[C@@H](CCC(N)=O)C(=O)N[C@@H](CCC(N)=O)C(=O)N[C@H](CO)CC1CCCCC1)C(C)C)C(C)C", "growth": "-13.3% [5 µM] (active)"}, {"compound": "COc1cc2oc(-c3cccc(NC(=O)c4cc(NC(=O)[C@H](C)NC(=O)OC(C)(C)C)ccc4C)c3)cc(=O)c2c(OC)c1OC", "growth": "-0.546% (active)"}, {"compound": "Cc1ccc(NC(=O)c2ccc(CN3CCN(C)CC3)c(C(F)(F)F)c2)cc1Oc1ccc(-c2[nH]nc3ncnc(N)c23)cc1", "growth": "103%"}, {"compound": "C#CCOc1ccc(/C=N/Nc2nc(-c3cc(Cl)ccc3Cl)cs2)cc1", "growth": "69.7%"}, {"compound": "COCCC[C@H]1O[C@@](O)([C@H](C)[C@@H]2CC(OC)C(O)/C=C(C)/C=C(C)/C=C(\\C)C(OC3O[C@@H](C)[C@H](O)C(O)[C@@H]3O)C(C)/C=C(C)/C=C(OC)/C=C(\\C)C(=O)O2)C(OC)C(O)[C@]1(C)O[C@H]1C[C@@H](O)[C@H](O[C@H]2C[C@](C)(O)[C@H](O)C(C)O2)C(C)O1", "note": "(stereo not given in full)", "growth": "88.2%"}, {"compound": "N#C/C(=C\\c1ccc(-c2ccc(F)cc2)o1)C(=O)Nc1ncc(Cc2ccc(Cl)cc2Cl)s1", "growth": "36.7%"}]}]}
